Records with an inconclusive call do not appear. Entries that show only a call come without a potency. Calls of active or inactive are those of the source. The call rests on the fitted dose curve; in most records, active means well fitted curve in the direction sought with a large enough effect; inconclusive means small, poorly fitted or top-dose-only effect, or another doubt; inactive means no such curve, though single readings can be large; an effect the other way counts as inactive or inconclusive.
Assays:
[1] = qHTS to identify inhibitors of the type 1 interferon - major histocompatibility complex class I in skeletal muscle: primary screen against the NCATS Pharmaceutical Collection (AID 1347407);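 further: luminescence of HiBiT knocked into endogenous HLA-B as interferon-induced MHC class I level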
How it was run: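 Luminescence from HiBiT-tagged endogenous HLA-B*08:01 served as the read-out of IFN-beta-induced MHC class I in CRISPR-engineered C25cl48 myoblasts. Cells received 4 ng/ml IFN-beta plus compound (high final 46 uM, […]) for 24 h.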

[2] = biological target: Protein phosphatase 1D (Homo sapiens) (UniProt O15297); assay: RapidFire Mass Spectrometry qHTS Assay for Modulators of WT P53-Induced Phosphatase 1 (WIP1) (AID 1347424);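 further: amount of dephosphorylated VEPPL-S-QETFS peptide product formed by WIP1; series mostly up to about 63 µM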
Protein phosphatase 1D (Homo sapiens), sequence (O15297 whole entry, looked up): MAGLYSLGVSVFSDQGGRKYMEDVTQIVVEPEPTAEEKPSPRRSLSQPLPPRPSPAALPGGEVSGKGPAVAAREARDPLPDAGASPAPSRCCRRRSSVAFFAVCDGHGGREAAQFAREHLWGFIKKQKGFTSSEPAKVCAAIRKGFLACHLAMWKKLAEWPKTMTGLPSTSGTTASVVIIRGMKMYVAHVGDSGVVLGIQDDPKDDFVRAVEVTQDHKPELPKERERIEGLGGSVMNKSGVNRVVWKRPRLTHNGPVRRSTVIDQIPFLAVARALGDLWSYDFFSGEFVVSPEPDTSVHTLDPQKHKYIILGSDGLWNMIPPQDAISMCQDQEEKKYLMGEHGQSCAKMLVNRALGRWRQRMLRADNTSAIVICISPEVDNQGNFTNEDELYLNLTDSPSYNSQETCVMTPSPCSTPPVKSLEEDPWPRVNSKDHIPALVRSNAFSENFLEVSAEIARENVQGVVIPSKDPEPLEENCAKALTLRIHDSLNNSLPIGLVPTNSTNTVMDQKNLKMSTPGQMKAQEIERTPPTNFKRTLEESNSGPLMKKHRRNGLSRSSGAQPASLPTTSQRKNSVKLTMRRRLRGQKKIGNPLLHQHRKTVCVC
How it was run: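 10 nM WIP1 preincubated with compounds 1 hr at room temperature in pH 7.5 Tris buffer with 30 mM MgCl2, 1 mM TCEP; 2 uM VEPPL-pS-QETFS phosphopeptide for 5 min, formic acid quench; dephosphorylated product quantified by RapidFire MS against labelled standard.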

[3] = biological target: Protein phosphatase 1D (Homo sapiens) (UniProt O15297); assay: Rhodamine-PBP qHTS Assay for Modulators of WT P53-Induced Phosphatase 1 (WIP1) (AID 1347425)
How it was run: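 The read-out is the change in Rhodamine-PBP fluorescence (f1 - f0, ex 525/em 598 nm) as Pi is released, read each minute for 11 min. Final reaction: 5 nM WIP1, 10 uM phosphopeptide VEPPL-pS-QETFS, 10 uM Rh-PBP, 50 mM Tris-HCl pH 7.5, 30 mM MgCl2. Compound was preincubated with enzyme for 1 hour at room temperature.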

[4] = qHTS to identify inhibitors of the type 1 interferon - major histocompatibility complex class I in skeletal muscle: primary screen against the NCATS LOPAC collection (AID 1347405);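 further: lytic HiBiT luminescence reporting HLA-B protein level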; further: potency means the concentration at half of the fitted maximal effect
How it was run: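 Cells: C25cl48 human myoblasts, HiBiT-tagged HLA-B*08:01, stimulated with IFN-beta 4.0 ng/ml. Compounds are titrated 1:4.3 over 7 points from 46 uM final and incubated 24 hrs; endogenous MHC class I is quantified by HiBiT lytic luminescence.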

[5] = qHTS to identify inhibitors of the type 1 interferon - major histocompatibility complex class I in skeletal muscle: primary screen against the NCATS Mechanism Interrogation Plate v5.0 (MIPE) Libary (AID 1347411); further: nearly all actives have a fitted effect of over 65% in size; further: potency means the concentration at half of the fitted maximal effect
How it was run: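 Cells were genome-edited human myoblasts carrying a HiBit tag on endogenous HLA-B. They were treated with IFN-beta (4.0 ng/ml) and titrated compounds (top 46 uM) for 24 hrs before lytic HiBiT detection.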

[6] = qHTS for inhibitors of adenylyl cyclases using a fission yeast platform: a pilot screen against the NCATS LOPAC library (AID 1347410)
How it was run: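 Fission yeast qHTS: CHP2027 cells (AC9-GNAS-PDE4D2, fbp1-GFP), 5x10^6 cells/mL working density, EMM + His/Lys/Ura; LOPAC at up to 57 µM final; 18 h dark, 30C; GFP by laser cytometry. DPI positive control, DMSO vehicle.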

Row | SMILES | Potency [1] | Potency [2] | outcome [3] | Potency [4] | Potency [5] | outcome [6]
1 | COc1cc2c(c(OC)c1OC)-c1ccc(OC)c(=O)cc1[C@@H](NC(C)=O)CC2 | inactive | inactive | inactive |  |  | 
2 | COc1cc2nc(N(C)CCCNC(=O)C3CCCO3)nc(N)c2cc1OC (configuration not stated) | inactive | inactive | inactive | inactive |  | 
3 | CC1(CN2CCC(n3c(=O)[nH]c4ccccc43)CC2)OCc2ccccc2-n2cccc21 (configuration not stated) | inactive |  | inactive |  | inactive | 
4 | O=C(Nc1ccc([N+](=O)[O-])cc1Cl)c1cc(Cl)ccc1O | inactive | inactive | inactive |  | inactive | inactive
5 | O=C1Cc2cc(CCN3CCN(c4nsc5ccccc45)CC3)c(Cl)cc2N1 | inactive |  | inactive |  |  | inactive
6 | CCCCc1oc2ccccc2c1C(=O)c1cc(I)c(OCCN(CC)CC)c(I)c1 | inactive | inactive | inactive |  |  | inactive
7 | CN(C)C(=O)C(CCN1CCC(O)(c2ccc(Cl)cc2)CC1)(c1ccccc1)c1ccccc1 | inactive |  | inactive |  |  | inactive
8 | Cn1c(=O)c2c(ncn2C)n(C)c1=O |  | inactive | inactive |  |  | 
9 | C[C@@H]1CC(=O)NN=C1c1ccc(NN=C(C#N)C#N)cc1 | inactive | inactive |  |  | 18.6 µM (active) | 
10 | CN(C)C(=N)N=C(N)N | inactive | inactive | inactive |  |  | 
11 | CC#C[C@]1(O)CC[C@H]2[C@@H]3CCC4=CC(=O)CCC4=C3[C@@H](c3ccc(N(C)C)cc3)C[C@@]21C | inactive |  | inactive |  | inactive | 
12 | COc1cc2nc(N3CCN(C(=O)c4ccco4)CC3)nc(N)c2cc1OC |  | inactive | inactive |  |  | inactive
13 | O=c1c(-c2ccc(O)cc2)coc2cc(O)cc(O)c12 |  | inactive | inactive | 17.8 µM (active) | 9.51 µM (active) | inactive
14 | CC(C)C(=O)Nc1ccc([N+](=O)[O-])c(C(F)(F)F)c1 |  |  | inactive | inactive | inactive | inactive
15 | Fc1ccc([C@@H]2CCNC[C@H]2COc2ccc3c(c2)OCO3)cc1 | inactive |  | inactive |  |  | 
16 | Cc1ccccc1N1C(=O)c2cc(S(N)(=O)=O)c(Cl)cc2NC1C (configuration not stated) | inactive | inactive | inactive |  | inactive | 
17 | O=C(C1CCCCC1)N1CC(=O)N2CCc3ccccc3C2C1 (configuration not stated) |  | inactive | inactive |  |  | 
18 | COC(=O)Nc1nc2ccc(C(=O)c3cccs3)cc2[nH]1 | inactive | inactive | inactive |  |  | inactive
19 | COc1ccc(CCN(C)CCCC(C#N)(c2ccc(OC)c(OC)c2)C(C)C)cc1OC (configuration not stated) |  |  | inactive |  |  | 
20 | COc1cc2nc(N3CCN(C(=O)C4COc5ccccc5O4)CC3)nc(N)c2cc1OC (configuration not stated) |  | inactive | inactive | inactive |  | inactive
21 | CS(=O)(=O)Nc1ccc([N+](=O)[O-])cc1Oc1ccccc1 | inactive |  | inactive |  |  | 
